# PubChem BioAssay
# Calls of active or inactive are those of the source. Unless noted, the rule behind the calls is not given here.
# Columns and labels:
# [1] = compound effects on lung adenocarcinoma cell viability – A549, calcein-AM fluorescence, 48 h, basal, profiling panel (AID 1162); conditions: higher = more signal; note: test concentration not given here
# [2] = compound effects on differentiated 3T3-L1 adipocyte viability – cell-based, 3T3-L1 adipocytes, calcein-AM fluorescence, 48 h, basal, profiling panel (AID 1163); conditions: 3T3-L1 adipocytes viability, higher = more signal; note: test concentration not given here
# [3] = compound effects on hepatocellular carcinoma cell viability – HepG2, calcein-AM fluorescence, 48 h, basal, profiling panel (AID 1164); conditions: higher = more signal; note: test concentration not given here
# [4] = compound effects on multiple myeloma cell viability – MM1S, calcein-AM fluorescence, 48 h, basal, profiling panel (AID 1165); conditions: higher = more signal; note: test concentration not given here
# [5] = calcein-AM signal in unstimulated myeloma cells – cell-based, calcein-AM fluorescence, 48 h, PK04 Diversity Set, profiling panel (AID 1166); conditions: RPMI8226 myeloma viability, higher = more signal;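 note: cells grown under basal conditions without added stimulus; test concentration not given here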
# [6] = JC-1 mitochondrial signal, unstimulated HepG2 cells – cell-based, JC-1 fluorescence, 24 h, 100 nL compound, profiling panel (AID 1167); conditions: HepG2 mitochondrial potential, higher = more signal; note: test concentration not given here
# [7] = JC-1 mitochondrial signal, unstimulated adipocytes – cell-based, JC-1 fluorescence, 3T3-L1 adipocytes, 24 h, 100 nL compound, profiling panel (AID 1168); conditions: JC-1 mitochondrial fluorescence, higher = more signal, called active from +8 up or from −8 down; note: test concentration not given here
# [8] = JC-1 mitochondrial signal, unstimulated myeloma cells – cell-based, JC-1 fluorescence, RPMI8226, 24 h, 100 nL compound, profiling panel (AID 1169); conditions: JC-1 mitochondrial potential fluorescence, higher = more signal; note: test concentration not given here
# [9] = JC-1 mitochondrial signal, unstimulated MM1S myeloma – cell-based, JC-1 fluorescence, 24 h, 100 nL compound, profiling panel (AID 1170); conditions: MM1S mitochondrial potential, higher = more signal; note: test concentration not given here
# [10] = resazurin metabolic signal in A549 cells – cell-based, resazurin fluorescence, 24 h, PK04 Diversity Set, profiling panel (AID 1171); conditions: A549 viability, higher = more signal, called active from +8 up or from −8 down; note: test concentration not given here
# [11] = resazurin metabolic signal in HepG2 cells – cell-based, resazurin fluorescence, 24 h, PK04 Diversity Set, profiling panel (AID 1172); conditions: HepG2 viability, higher = more signal; note: test concentration not given here
# [12] = budding yeast growth changes without added modifier – OD600, strain BY4716, 24 h, basal condition, primary screen (AID 1173); conditions: S. cerevisiae BY4716 growth, OD600, 24 h; higher = more signal, called active from +8 up or from −8 down
# [13] = viability profiling in MM1S myeloma cells – cell-based, resazurin fluorescence, basal, 24 h, PK04 Diversity Set, profiling panel (AID 1174); conditions: higher = more signal, called active from +8 up or from −8 down; note: test concentration not given here
# [14] = biological target: Dihydroorotate dehydrogenase (quinone), mitochondrial (Plasmodium falciparum (isolate 3D7)) (UniProt Q08210); test: inhibition of P. falciparum DHODH – biochemical, C-terminal His tag, absorbance 600 nm, primary screen (AID 1175); conditions: PfDHODH enzyme, DCIP absorbance 600 nm; higher = more signal, called active from +8 up or from −8 down;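 note: recombinant parasite enzyme with a five histidine tag at its C terminus; test concentration not given here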
# [15] = inhibition of PAO1 biofilm formation – strain PAO1, LB-PBS medium, absorbance 600 nm, primary screen (AID 1176); note: test concentration not given here; conditions: P. aeruginosa PAO1 growth/biofilm, A600, 12 h; higher = more signal
# [16] = growth modulation of vineyard yeast isolate – strain RM11-1a, OD600, basal, 24 h, primary screen (AID 1177);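 note: cultures grown under basal conditions with no added stressor; test concentration not given here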; conditions: S. cerevisiae RM11-1a growth, OD600, 24 h; higher = more signal, called active from +8 up or from −8 down
# [17] = growth of efflux-deficient E. coli DRC39 – strain DRC39, OD650, 24 h, E. coli filamentation inducers, primary screen (AID 1178);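 note: growth measured as culture turbidity by optical density at 650 nm; test concentration not given here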; conditions: E. coli DRC39 acrAB, higher = more signal, called active from +8 up or from −8 down
# [18] = growth of efflux-deficient E. coli DRC39 – strain DRC39, OD650, 48 h, E. coli filamentation inducers, primary screen (AID 1179);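 note: screen aims at cell division blockers that make cells filament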; conditions: E. coli DRC39 delta-acrAB growth, higher = more signal, called active from +8 up or from −8 down
# [19] = viability profiling in RPMI8226 myeloma cells – cell-based, resazurin fluorescence, basal, 24 h, PK04 Diversity Set, profiling panel (AID 1180); conditions: higher = more signal;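 note: RPMI8826 multiple myeloma cell line at 5000 cells per well; test concentration not given here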
# [20] = biological target: E3 ubiquitin-protein ligase XIAP (Homo sapiens) (UniProt P98170); test: small molecules binding XIAP protein – biophysical, small-molecule microarray, fluorescence 635 nm, primary screen (AID 1181); conditions: higher = more signal;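 note: score merges 667 nm emission and signal to noise over triplicate slides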
# E3 ubiquitin-protein ligase XIAP (Homo sapiens), sequence (P98170 whole entry, looked up): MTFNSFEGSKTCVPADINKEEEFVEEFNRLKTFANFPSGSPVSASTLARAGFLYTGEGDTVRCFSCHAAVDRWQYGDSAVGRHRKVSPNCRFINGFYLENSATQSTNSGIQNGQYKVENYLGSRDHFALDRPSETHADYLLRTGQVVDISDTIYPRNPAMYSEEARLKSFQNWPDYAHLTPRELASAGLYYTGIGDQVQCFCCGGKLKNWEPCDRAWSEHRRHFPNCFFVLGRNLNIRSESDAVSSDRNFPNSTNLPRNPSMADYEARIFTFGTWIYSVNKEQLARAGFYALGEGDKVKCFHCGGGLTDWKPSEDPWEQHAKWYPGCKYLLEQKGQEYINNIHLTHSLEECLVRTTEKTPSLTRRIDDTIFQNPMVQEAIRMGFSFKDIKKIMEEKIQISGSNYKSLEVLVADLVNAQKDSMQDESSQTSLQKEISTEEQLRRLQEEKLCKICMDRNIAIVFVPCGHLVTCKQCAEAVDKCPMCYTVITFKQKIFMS
# Dihydroorotate dehydrogenase (quinone), mitochondrial (Plasmodium falciparum (isolate 3D7)), sequence (Q08210 whole entry, looked up): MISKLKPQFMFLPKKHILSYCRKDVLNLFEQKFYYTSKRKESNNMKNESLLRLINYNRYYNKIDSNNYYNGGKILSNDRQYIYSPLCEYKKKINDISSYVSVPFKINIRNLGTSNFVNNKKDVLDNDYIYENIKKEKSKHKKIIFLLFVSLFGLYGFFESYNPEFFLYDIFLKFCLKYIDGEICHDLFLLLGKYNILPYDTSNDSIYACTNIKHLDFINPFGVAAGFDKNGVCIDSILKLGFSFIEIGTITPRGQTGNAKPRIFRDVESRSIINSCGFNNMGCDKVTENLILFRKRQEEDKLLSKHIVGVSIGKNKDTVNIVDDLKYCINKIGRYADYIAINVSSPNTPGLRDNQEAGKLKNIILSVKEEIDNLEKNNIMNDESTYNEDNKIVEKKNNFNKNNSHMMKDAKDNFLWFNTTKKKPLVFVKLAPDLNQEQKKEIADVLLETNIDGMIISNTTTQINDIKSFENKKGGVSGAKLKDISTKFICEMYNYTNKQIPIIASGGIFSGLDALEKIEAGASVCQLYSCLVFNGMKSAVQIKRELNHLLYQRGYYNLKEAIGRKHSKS
Compound,z-score [1],z-score [2],z-score [3],z-score [4],z-score [5],z-score [6],z-score [7],z-score [8],z-score [9],z-score [10],z-score [11],z-score [12],z-score [13],composite z-score [14],z-score [15],z-score [16],z-score [17],z-score [18],z-score [19],composite z-score [20]
COCCOC(=O)N1C(=O)[C@@]2(c3ccccc31)[C@H](c1ccc(O)cc1)N1[C@H](c3ccccc3)[C@H](c3ccccc3)OC(=O)[C@H]1[C@@H]2C(=O)N1CCCCCCC1,-0.438,-0.688,0.313,-0.474,-1.26,-1.25,-1.07 (inactive),0.167,0.584,-0.257 (inactive),0.0454,-0.712 (inactive),0.0065 (inactive),0.161 (inactive),1.57 (inactive),-0.122 (inactive),-0.391 (inactive),-1.88 (inactive),0.248,0.587
CO[C@H]1O[C@H](CO)[C@@H](OC(=O)Nc2ccccc2-c2ccccc2)[C@H](OC(=O)Nc2ccccc2)[C@H]1OC(=O)Nc1ccccc1,-1.66,1.29,-1.74,-2.76,-3.36,-0.216,0.877 (inactive),-0.747,-0.558,-3.34 (inactive),-1.68,0.788 (inactive),-3.07 (inactive),-0.0626 (inactive),2.11 (inactive),2.81 (inactive),1.15 (inactive),0.172 (inactive),-2.06,0.0479
COc1ccc([Si](C)(C)[C@H]2[C@H](CC(=O)N3Cc4ccccc4C[C@H]3CO)O[C@@]3(C(=O)N(C)c4c(Br)cc(C)cc43)[C@@H]2C)cc1,-2.66,0.231,-4.66,-2.71,-4.36,-2.2,0.0243 (inactive),-1.12,-2.31,-2.92 (inactive),-4.15,0.915 (inactive),-6.33 (inactive),0.973 (inactive),1.72 (inactive),3.17 (inactive),-0.652 (inactive),-0.984 (inactive),-6.22,-0.134
CN(C)C(=O)[C@]1(Cc2ccccc2)N=C(c2ccc(OCCCO)cc2)O[C@@H]1c1ccccc1CN=[N+]=[N-],0.233,0.412,-0.0312,-0.726,-1.65,0.501,0.0148 (inactive),-1.23,-0.507,0.553 (inactive),0.432,-1.3 (inactive),-0.0662 (inactive),-0.979 (inactive),-0.248 (inactive),0.22 (inactive),-0.348 (inactive),0.686 (inactive),0.431,0.0651
NC(=O)N1C(=O)C2C(C1=O)C1C=C(CCCO)C2C(c2ccc(CN3CCCC3)cc2)N1Cc1sc2ccccc2c1Cl (stereo not given),-0.142,-0.501,-0.389,-2.67,0.0222,0.916,-0.753 (inactive),0.0845,0.423,-0.301 (inactive),-0.968,-2.06 (inactive),-1.29 (inactive),0.574 (inactive),0.0721 (inactive),-0.243 (inactive),-0.291 (inactive),-0.693 (inactive),-1.04,-0.167
C=CCNC(=O)[C@H]1[C@@H]2C(=O)O[C@@H](c3ccccc3)[C@@H](c3ccccc3)N2[C@@H](c2ccc(OCCO)cc2)[C@]12C(=O)Nc1ccc(C#CC3(O)CCCCCC3)cc12,1.17,1.36,-0.0346,-2.27,-1.41,-1.57,0.43 (inactive),-0.819,-0.535,1.31 (inactive),-0.311,0.868 (inactive),-0.823 (inactive),-0.0685 (inactive),0.898 (inactive),2.62 (inactive),0.352 (inactive),0.988 (inactive),-0.987,-0.224
CCCc1cc2c(n1CCc1ccc(Cl)cc1)C(C)C1CN(C(=O)c3ccccc3)C(C)(C(=O)OC)C21 (stereo not given),-1.7,1.33,-0.534,-3.25,-4.74,4.02,-1 (inactive),-0.78,-1.19,-1.94 (inactive),-1.19,0.736 (inactive),-2.85 (inactive),-0.823 (inactive),0.659 (inactive),1.09 (inactive),-1.34 (inactive),-1.33 (inactive),-1.98,0.527
Cc1ccc(N2C(=O)c3ccccc3[C@](C)(C(=O)NCCCN(C)C)[C@@H]2c2ccc(CO)cc2)nc1,0.235,0.85,-0.153,-0.629,-0.444,-0.53,-0.419 (inactive),-0.884,-0.29,0.31 (inactive),0.218,-0.742 (inactive),-0.296 (inactive),0.0135 (inactive),0.084 (inactive),-0.764 (inactive),-0.0003 (inactive),-0.575 (inactive),-0.0858,-0.158
